Bioassay records (PubChem BioAssay)
Most compounds without a hit are left out; they make up all but 8.2% or so of the library.
ELG1 repair inh: blocks ELG1-dependent DNA repair in HEK293T cells; HEK293T ELG1-luciferase reporter, luminescence, 16 h; DNA damage induced by 5-fluorouridine; Potency, µM (series often up to 46.1 µM), most hits filed as inhibitors; 330,000 tested, 2.3% active; AID 504467; further: nearly all actives have a fitted effect of over 55% in size
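Quantitative HTS, concentration-response format. 2,000 cells/well co-treated with 5-fluorouridine and compound, 16 hr in 5% CO2 at 37 °C; ONE-Glo luminescence read after 30 min.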
MCF10A rereplic: DNA re-replication induction in MCF 10a cells; MCF 10A DNA re-replication, Hoechst nuclear intensity, 48 h; Potency, µM (top dose mostly 46.1 µM), actives largely listed as activators; AID 624296; 350,000 tested, 2.9% active; further: nearly all actives have a fitted effect of over 50% in size
KB-V1 MDR tox: KB-V1 MDR subline cytotoxicity. KB-V1 MDR cells viability, CellTiter-Glo, 72 h. Potency, µM (highest dose often 46.1 µM), usual class: cytotoxic. 400,000 tested, 3.4% active. AID 1347076; further: nearly all actives have a fitted effect of over 60% in size
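In this primary screen, KB-V1 cells overexpressing P-gp are incubated with library compounds (lowest to highest concentration) for 72 h at 37 degrees C before a luminescent ATP viability read.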
SW480 rerep: DNA re-replication induction in SW480 cells; SW480 DNA re-replication, Hoechst DNA content imaging, 48 h; Potency, µM (series often up to 46.1 µM), actives largely listed as activators; 340,000 tested, 1.8% active; further: nearly all actives have a fitted effect of over 55% in size
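SW480 cells exposed to compounds for 48 hr at 37 C, 5% CO2, then Hoechst-stained 40 min. Nuclear DNA content imaged by fluorescence scanning (405 nm excitation, 500-530 nm emission); re-replication scored as increased high-intensity nuclei.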
KB-3-1 tox: kills parental KB-3-1 adenocarcinoma cells. 400,000 tested, 1.4% active. Potency, µM (highest dose often 46.1 µM), actives largely listed as cytotoxic. KB-3-1 viability, CellTiter-Glo ATP luminescence, 72 h; further: nearly all actives have a fitted effect of over 60% in size
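Viability of parental KB-3-1 cells, measured by CellTiter-Glo luminescence, followed a 72 h incubation at 37 °C with pinned compounds in phenol-red-free DMEM containing 10% FBS.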
Each line names hits and unclear results; the compound was inactive in the other large screens. The call rests on the fitted dose curve; in most records, active means well fitted curve in the direction sought with a large enough effect; inconclusive means small, poorly fitted or top-dose-only effect, or another doubt; inactive means no such curve, though single readings can be large; an effect the other way counts as inactive or inconclusive.

CCOC(=O)N1CCN(C(=O)COc2ccc(Br)cc2Cl)CC1	KB-V1 MDR tox 7.3µM
CCOc1ccccc1/C=C/c1cc(C(=O)O)c2ccccc2n1	ELG1 repair inh inconclusive, MCF10A rereplic inconclusive
COc1ccc(-c2nc3c(c(=O)[nH]c(=O)n3Cc3ccccc3)n2C)cc1	none
Cc1ccc(NC(=O)COc2ccccc2)c(NC(=O)c2ccccc2C)c1	KB-V1 MDR tox 5.8µM, SW480 rerep inconclusive (no result: ELG1 repair inh)
CCN(CC)CCNC(=O)c1ccc(NC(=O)CC(NC(=O)c2ccccc2Cl)c2ccccc2)cc1 (stereo unspecified)	none
COc1ccc(/C=C/C(=O)OCC(=O)NC2CCCCCC2)cc1	none (no result: ELG1 repair inh, MCF10A rereplic, SW480 rerep)
O=C(Cn1cnc2ccccc2c1=O)N1CCN(S(=O)(=O)c2ccc(F)cc2)CC1	none
Cc1nn(-c2ccccc2)c(Cl)c1C(=O)NCc1ccccc1F	none
CCOC(=O)C1=C(C)N=c2s/c(=C\c3ccc(OCC(=O)O)cc3)c(=O)n2C1c1ccccc1 (stereo unspecified)	KB-V1 MDR tox inconclusive
COc1c(C)cc(C(=O)C2CCCN(C(=O)c3cccc(-n4cccn4)c3)C2)cc1C (stereo unspecified)	ELG1 repair inh 23µM
CCc1c(C)nc2ncnn2c1NCCc1ccc(OC)c(OC)c1	ELG1 repair inh 11.6µM, KB-V1 MDR tox 9.2µM, KB-3-1 tox 23.1µM
O=C(CN(C(=O)Cn1nnc(-c2ccccc2F)n1)c1cccc2c1CCCC2)NCc1ccccc1	ELG1 repair inh inconclusive, KB-V1 MDR tox 10µM
C[C@@H](NC(=O)c1[nH]cnc1C(=O)Nc1ccon1)c1ccccc1	none
CCC(Sc1nc2ccncc2[nH]1)C(=O)Nc1cc(C)ccc1C (stereo unspecified)	none (no result: ELG1 repair inh, MCF10A rereplic, SW480 rerep)
CCc1ccccc1NC(=S)NCC1CCN(c2ccc(OC)cc2)C1 (stereo unspecified)	MCF10A rereplic inconclusive, KB-V1 MDR tox 21µM, KB-3-1 tox inconclusive
CCC(CC)C(=O)N(CCc1ccc(OC)cc1)Cc1nc2ccccc2c(=O)[nH]1	ELG1 repair inh 23µM, MCF10A rereplic 23µM, KB-V1 MDR tox inconclusive, SW480 rerep 21µM
COc1ccc(C)cc1NC(=O)c1ccc(CN2CCN(c3ccccc3)CC2)cc1	MCF10A rereplic inconclusive, KB-V1 MDR tox 18.4µM, KB-3-1 tox inconclusive
Cc1ccc(N=N/C(=C\O)C(=O)c2ccncc2)cc1	ELG1 repair inh inconclusive, MCF10A rereplic inconclusive
COc1ccc([N+](=O)[O-])c(S(=O)(=O)c2ccc(Cl)cc2)n1	MCF10A rereplic 3.7µM, SW480 rerep 2.9µM, KB-3-1 tox inconclusive
CCOC(=O)c1c(C)[nH]c(C)c1C(=O)COC(=O)c1cccc(C)c1O	MCF10A rereplic inconclusive, KB-V1 MDR tox 16µM
CC(Cc1cccs1)NC(=S)Nc1ccc(Cl)c(Cl)c1 (stereo unspecified)	MCF10A rereplic inconclusive
Clc1ccc(-c2cc3nc(NCc4cccc(Cl)c4)ccn3n2)cc1	none (no result: ELG1 repair inh, MCF10A rereplic, SW480 rerep)
CCNc1nc(NCC)nc(SCCOC(=O)c2ccccc2)n1	none
O=C(CCC1N=C2c3ccccc3N=C(SCC(=O)Nc3ccc(F)cc3)N2C1=O)NCc1ccco1 (stereo unspecified)	KB-V1 MDR tox inconclusive (no result: ELG1 repair inh, MCF10A rereplic, SW480 rerep)
Cc1cccc2cc(CN(CCCO)C(=O)Nc3ccccc3Cl)c(=O)[nH]c12	ELG1 repair inh inconclusive
O=S(=O)(c1ccccc1F)N1CCN(CCOc2ccccc2)CC1	none
CCOC(=O)C(C)Oc1cccc2c(=O)n(CC(=O)NCc3ccco3)ccc12 (stereo unspecified)	MCF10A rereplic inconclusive, SW480 rerep 1.3µM, KB-3-1 tox 0.73µM
CC(C)C[C@H]1CN(CCCC[C@H]2CNC(=O)C(=O)N2CC2CCCCC2)C(=O)C(=O)N1CCc1ccc(O)cc1	none (no result: ELG1 repair inh, MCF10A rereplic, SW480 rerep)
Cc1nc2c(C(=O)O)cnn2c(C)c1Cc1ccccc1	none (no result: ELG1 repair inh, MCF10A rereplic, SW480 rerep)
Cc1onc(-c2ccccc2)c1C(=O)Nc1ncc([N+](=O)[O-])s1	ELG1 repair inh 3.7µM, MCF10A rereplic inconclusive, KB-V1 MDR tox 23µM, KB-3-1 tox inconclusive
CCCCN(CC)C(=O)Cc1ccccc1OC	KB-V1 MDR tox inconclusive
CC1=C(C(=O)Nc2ccc(C)cn2)C(c2cnn(C)c2)C2=C(CCCC2=O)N1 (stereo unspecified)	ELG1 repair inh inconclusive, KB-V1 MDR tox inconclusive, SW480 rerep 0.52µM
CS(=O)(=O)Nc1ccc(-c2ccc(/C=C3\SC(N)=NC3=O)o2)cc1	MCF10A rereplic 23µM
